Source: PubChem BioAssay
Only some compounds are listed: those with a hit (about 10% of all), similar ones and a draw of the others.
HP1b chromo inh: HP1-beta chromodomain-methylated histone interaction inhibition. Potency, µM (series often up to 114 µM), for the others: at the highest dose activity change, negative = inhibition, actives largely listed as inhibitors. hit rate 0.56% among 390,000. P83916. AlphaScreen HP1-beta / biotin-H3K9me3 peptide binding; note: potency is the fitted concentration of half-maximal effect; nearly all actives have a fitted effect of over 70% in size
Target sequence (P83916 whole entry, looked up): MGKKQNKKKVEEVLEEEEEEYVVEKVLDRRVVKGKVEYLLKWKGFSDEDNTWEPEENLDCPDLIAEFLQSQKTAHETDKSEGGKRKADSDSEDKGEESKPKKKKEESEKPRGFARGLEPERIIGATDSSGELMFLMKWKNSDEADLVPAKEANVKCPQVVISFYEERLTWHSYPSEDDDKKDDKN
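Compound inhibition of the preformed complex between 50 nM HP1-beta and 50 nM biotinylated H3K9me3 peptide was read by AlphaScreen. Buffer was PBS pH 7.4 with 0.01% Tween-20. Incubations ran 30 min at room temperature, with 10 ug/mL donor/acceptor beads.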
BAZ2B inh: inhibitors of human BAZ2B bromodomain | Q9UIF8 | AlphaScreen BAZ2B-H3K14Ac peptide displacement | Potency, µM (titrated, usually from 114 µM), inactives show at the top dose activity change, negative = inhibition, most hits filed as inhibitors | hit rate 4.4% among 360,000; note: potency is the fitted concentration of half-maximal effect; % is set by controls: 0 for no effect and ±100 for the full control effect; nearly all actives have a fitted effect of over 60% in size
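Inhibition is scored as reduced AlphaScreen emission. The BAZ2B/b-H3(5-23)K14Ac complex (50 nM each) in PBS pH 7.4, 0.01% Tween-20 meets compound (up to 110 uM) for 30 min at RT before bead addition.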
Six1-Eya2 blk: inhibitors of human Six1/Eya2 interaction; hit rate 0.56% among 360,000; activity change, % (concentration not given with the values); AlphaScreen GST-Six1/His-Eya2 binding, biochemical; active compounds read low; Q15475+O00167; AID 651725; in the data active = activity change below about -65%; inconclusive = mostly about -30% to -63%; note: % is set by controls: 0 for no effect and ±100 for the full control effect
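Homogeneous AlphaScreen proximity assay pairing GST-Six1 with His-tagged Eya2 (added as 5X mix: 250 nM and 500 nM) in 50 mM Tris pH 8.0, 300 mM NaCl, 1 mM TCEP. Glutathione donor and nickel acceptor beads; 1 h, 37 °C, dark.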
CtBP-E1A blk: inhibitors of CtBP/E1A interaction; activity change, % (concentration not given with the values); hit rate 0.49% among 340,000; AlphaScreen GST-E1A/His-CtBP binding, 1536-well; active compounds read low; in the data active = activity change below about -65%; inconclusive = mostly about -30% to -63%; note: % is set by controls: 0 for no effect and ±100 for the full control effect
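In 5 uL wells, 23 nL compound meets equimolar GST-E1A and His-CtBP (5X stock 125 nM each) for 2 h, 37 °C. Beads (5X, 50 ug/mL) then 1 h, 37 °C, dark.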
JMJD2A Tudor inh: blocks the human JMJD2A Tudor domain; O75164; AlphaScreen JMJD2A-Tudor / H3K4me3 peptide binding; Potency, µM (top dose mostly 114 µM), without a hit: top-dose activity change, negative = inhibition, most hits filed as inhibitors; hit rate 4.4% among 390,000; note: potency is the fitted concentration of half-maximal effect; % is set by controls: 0 for no effect and ±100 for the full control effect; nearly all actives have a fitted effect of over 50% in size
G9a block: blocks human histone lysine methyltransferase G9a; Q96KQ7; G9a H3K9 monomethylation, AlphaScreen, 2 h; Potency, µM (series often up to 102 µM), for the others: at the top dose activity, negative = inhibition, usual class: inhibitors; hit rate 8.8% among 350,000; AID 504332; note: potency is the fitted concentration of half-maximal effect; % is set by controls: 0 for no effect and ±100 for the full control effect; nearly all actives have a fitted effect of over 75% in size
Target sequence (Q96KQ7 913-1193 limits assumed): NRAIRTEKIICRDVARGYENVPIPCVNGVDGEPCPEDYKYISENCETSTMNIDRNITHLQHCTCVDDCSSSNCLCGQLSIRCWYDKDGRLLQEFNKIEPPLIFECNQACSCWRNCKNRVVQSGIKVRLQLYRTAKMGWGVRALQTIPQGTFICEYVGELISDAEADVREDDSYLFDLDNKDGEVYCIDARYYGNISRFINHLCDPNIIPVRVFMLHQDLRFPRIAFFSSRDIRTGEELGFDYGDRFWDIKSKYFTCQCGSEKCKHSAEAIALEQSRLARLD
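Readings reflect AlphaScreen signal from monomethyl-H3K9 antibody detection. HMT at 20 nM; substrate b-H3K9 500 nM; cofactor SAM 20 uM; 2 h RT reaction; compounds tested as titrations in qHTS with 15 min preincubation.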
The depositor's hits bear a star; ? = inconclusive; . = no result shown; ! = a repeat was not active; [ ] = dose if it differs, or a comment. Unless noted, calls come from the whole dose curve; as a rule, active = well fitted inhibition curve with a large enough effect; inconclusive = small, poorly fitted or top-dose-only effect; inactive = no such curve, though single readings can be large or run the other way.

SMILES | HP1b chromo inh | BAZ2B inh | Six1-Eya2 blk | CtBP-E1A blk | JMJD2A Tudor inh | G9a block
O=C1C=CC2C3C(=O)N(c4ccccc4)C(=O)C3C1N2Cc1ccccc1 (centres undefined) | 44% | . | -12 | 2 | -3% | .
COc1ccccc1C(=O)Nc1ccc2nc(SCC(=O)N3CCCc4ccccc43)sc2c1 | 66% | -36% | . | . | -16% | -13%[59 µM]
COc1cc2c(cc1OC)C(C)N(C(=O)c1nccnc1C(=O)O)CC2 (centres undefined) | -10% | ? | 6 | 8 | 50µM* | ?
O=C(NC1CCCCCC1)c1ccc[nH]c1=S | ? | -4% | 0 | 2 | 5µM* | 2.5µM*
O=C(O)[C@H]1[C@H]2CN[C@H](C(=O)O)[C@H]21 | . | . | . | . | . | 8%[59 µM]
C[N+]12CCC(CC1)C(C(O)(c1ccccc1)c1cccs1)C2 (centres undefined) | 15% | 0% | 0 | 7 | -31% | 14µM*
Cc1ccc(NC(=O)COC(=O)/C=C/c2ccco2)cc1S(=O)(=O)N(C)C | -32% | ? | -11 | -19 | ? | 14µM*
Cn1cccc1/C=C1\C(=O)NC(=O)N(Cc2ccco2)C1=O | 45µM* | 56µM* | -19 | -2 | 56µM* | ?
C[N+]1(C)C2CCC1CC(OC(=O)c1c[nH]c3ccccc13)C2 (centres undefined) | 27% | -31% | -3 | 2 | 50µM* | 11µM*
CN1C(=O)N(C)C(=O)C(CCc2ccncc2)(CCc2ccncc2)C1=O | 16% | -3% | 5 | 0 | -12% | .
c1ccc2c(c1)OCC(C1=NCCN1)O2 (centres undefined) | 41% | ? | 1 | -3 | 9% | 28µM*
CN1CC[C@@]2(CCCN(C(=O)c3ccncc3)C2)C1 | . | . | . | . | . | -21%[12.7 µM]
c1ccc(CN2CCNCC2)nc1 | 10% | 71µM* | -25 | -4 | 45µM* | 35µM*
CC(=O)N1CCN(c2ccc(OC[C@H]3CO[C@](Cn4ccnc4)(c4ccc(Cl)cc4Cl)O3)cc2)CC1 | ? | 35µM* | 3 | -27 | 25µM* | 10µM*
Nc1nc2c(s1)CCCCCCCCCC2 | ? | -27% | -2 | -3 | ? | 45µM*
Cc1ccc(C2C(S(C)(=O)=O)=C(O)C(=O)N2c2ccccc2)cc1 (centres undefined) (tested in a mixture with another compound) | 4% | ? | 8 | 2 | ? | 71µM*
Nc1cccc(N=Cc2c(O)n(Cc3ccc(F)cc3)c(=O)[nH]c2=O)c1 | 7% | 1% | -1 | -8 | -17% | 13µM*
CC(C)Oc1ccc(CNC(=O)Oc2ccccc2)cc1 | 24% | -4% | 1 | -5 | -13% | ?
CCOc1ccc(Nc2c(S(=O)(=O)c3ccc(C)cc3)cnc3ccccc23)cc1 | 9% | ? | . | . | ? | -34%[59 µM]
Cc1cc(C(=O)OCC(=O)NC(=O)c2cccn2C)c2ccccc2n1 | 13% | 18% | 2 | 7 | 11% | ?
CCON=O | . | . | . | . | . | 8%[12.7 µM]
Cc1ccc(CN(C)CCc2ccccn2)cc1 | ? | ? | -1 | 7 | 3.2µM* | 13µM*
O=C(N/N=C/c1c(O)n(Cc2ccccc2)c(=O)[nH]c1=O)c1ccccc1O | 12% | ? | -89* | 0 | ? | ?
Cc1cccc(OCC(=O)N2CCN(Cc3cccnc3)CC2)c1 | ? | ? | -3 | -4 | 2.8µM* | 0%
Cc1ccc(NC(=O)Nc2cc3c(cc2N2CCCCC2)n(C)c(=O)n3C)cc1Cl | 2% | ? | . | . | ? | ?
SMILES | HP1b chromo inh | BAZ2B inh | Six1-Eya2 blk | CtBP-E1A blk | JMJD2A Tudor inh | G9a block
O=C(c1ccco1)N1CCN(C(=O)c2ccc(COc3ccc(Cl)cc3Cl)o2)CC1 | -20% | . | -14 | -18 | 89µM* | .
O=C1NC(=O)N(c2ccc3c(c2)OCO3)C(=O)/C1=C/c1ccc(N2CCCCC2)o1 | 25% | -36% | -4 | 4 | -3% | 50µM*
O=C1C=C2C=C[C@H]3C[C@@]2(O1)[C@H]1CCCCN31 | . | . | . | . | . | 20%[21.5 µM]
O=C(OC1CC2CCC(N2)C1C(=O)O)c1ccccc1 (centres undefined) | 16% | . | 2 | 4 | 89µM* | .
COc1cccc(CNC(=O)CSc2ccc(-c3ccco3)nn2)c1 | 21% | ? | -6 | -8 | -23% | 28µM*
Cc1ccc(CN2CCN(Cc3ccccc3)CC2)cc1 | 11% | ? | 0 | -10 | -18% | .
Nc1ccc2c(c1)Cc1ccccc1-2 | ? | 50µM* | -8 | 11 | ? | ?
Oc1c(Cl)cc(Cl)cc1CN1CCN(Cc2ccccc2)CC1 | 31% | ? | -73* | -6 | -15% | ?
Cc1c(C(=O)c2cccc3ccccc23)c2cccc3c2n1[C@H](CN1CCOCC1)CO3 | -9% | . | -23 | -17 | 56µM* | 11µM*!
O=C1NC(=O)N(c2ccc3c(c2)OCO3)C(=O)/C1=C\c1ccsc1 | 49% | -10% | -3 | 9 | 6% | .
Cc1ccc(/C=C2/C(=O)NC(=O)N(Cc3ccc(F)cc3)C2=O)o1 | . | -16% | . | . | . | .
C#CCOC(C(=O)OCCN(C)C)(c1ccccc1)c1ccccc1 | . | . | . | . | . | -27%[12.7 µM]
CC1CCC(C(C)C)C(OC(=O)c2ccccc2N)C1 (centres undefined) | . | . | . | . | . | 95%[59 µM]
FC(F)(F)c1cccc(C2NCc3ccccc3-n3cccc32)c1 (centres undefined) | 4% | ? | -20 | -4 | ? | ?
CNCCc1nc(N)n[nH]1 | 15% | ? | 6 | -2 | -8% | 56µM*
O=c1[nH]c(=S)[nH]c(O)c1/C=C1/C=c2ccccc2=N1 | 45% | ? | -5 | -4 | ? | .
O=C1C2CCN(CC2)C1Cc1ccccc1O (centres undefined) | 23% | 5% | 0 | 1 | -5% | 9%
CC(C)c1c(CN(C)[C@@H](C)Cc2ccccc2)n(C)n(-c2ccccc2)c1=O | . | . | . | . | . | 4%[5.15 µM]
C/C(=N\NC(=S)Nc1ccccc1)c1c(O)n(C)c(=O)n(C)c1=O | -8% | -4% | 5 | 4 | 18µM* | 1.3µM*
COc1ccc(C(C)=O)cc1COc1ncnc2ccccc12 | 33% | -17% | 4 | 15 | -21% | ?
CCN(CC(=O)Nc1ccccc1C(F)(F)F)C(=O)Cn1c(=O)cnc2ccccc21 | 0% | 1% | 0 | -9 | -17% | ?
